GIRK2 activator: Activates human GIRK2-containing potassium channels | P48051 | HEK293 GIRK2/NPY4 cells, thallium flux fluorescence | activation (% efficacy), % for hits at 37.5 µM | 34,000 tested, under 10 active;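 active means primary screen hit, no activity in plain HEK293 cells, and in GIRK2-only cells above 5% efficacy rising with concentration; inactive means the rest, including fluorescent compounds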;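 further: efficacy is normalized control-subtracted fluorescence 15 s after thallium addition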
Target sequence (P48051 whole entry, looked up): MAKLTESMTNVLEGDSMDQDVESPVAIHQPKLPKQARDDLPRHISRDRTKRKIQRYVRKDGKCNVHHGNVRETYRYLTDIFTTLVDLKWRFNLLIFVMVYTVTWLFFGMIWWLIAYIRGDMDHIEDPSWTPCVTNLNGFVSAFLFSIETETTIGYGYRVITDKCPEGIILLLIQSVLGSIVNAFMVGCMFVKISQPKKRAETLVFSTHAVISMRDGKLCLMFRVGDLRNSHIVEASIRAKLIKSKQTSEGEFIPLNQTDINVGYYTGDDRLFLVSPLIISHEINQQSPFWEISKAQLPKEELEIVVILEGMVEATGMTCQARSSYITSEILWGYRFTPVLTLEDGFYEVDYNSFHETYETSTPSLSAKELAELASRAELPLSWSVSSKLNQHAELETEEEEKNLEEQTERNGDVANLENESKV
GluA2 TARP mod: GluA2-stargazin AMPA receptor complex modulation | O88602+P19491 | HEK293 GluA2+stargazin, membrane potential dye (FDSS), glutamate EC50; hits were called plate by plate, in both directions | calls only at 30 µM | hit rate 3.5% among 40,000 | AID 1259245;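 active means any of four per-well response measures lying three or more SD from its plate-wide compound average, in either direction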
The depositor's hits bear a star; i = inactive; . = no result shown; + = active, no number. The full list was thinned out, with hits kept by preference.

SMILES	GIRK2 activator	GluA2 TARP mod
CCOc1ccc2nc(N(CCN3CCOCC3)C(=O)c3ccnn3C)sc2c1	i	i
CCN1CCC2(CC1)Oc1ccccc1C1CC(c3cc(Cl)ccc3O)=NN12 (centres undefined)	.	i
CCn1c(SCc2nc(-c3ccc(OC)c(OC)c3)no2)nc2ccccc2c1=O	.	+
Cn1c(O)c(N=Nc2nc3c(c(=O)n(Cc4ccccc4)c(=O)n3C)n2C)c(=O)n(C)c1=O	.	+
CCOc1ccc(S(=O)(=O)Nc2ccc3c(c2)N(C(=O)C2CCCC2)CC3)cc1C	i	i
Nc1ccc(C2CC(=O)NC(=O)N2)cc1 (centres undefined)	i	i
COc1ccc(-c2nc3c(c(=O)c4ccccc4n3C)c(=O)n2CC(C)C)cc1	.	i
O=C(CN1C(=O)c2ccccc2C1=O)Nc1ccc2scnc2c1	i	i
CCOC(=O)c1ccccc1NC(=O)CN1CCCN(Cc2ccccc2Cl)S1(=O)=O	i	+
O=c1c2nnc(SCc3ccccc3F)n2ccn1-c1cccc(F)c1	i	i
COC(=O)C1=C(CS(=O)(=O)c2cc(Cl)ccc2OC)NC(=O)NC1c1ccccc1 (centres undefined)	i	+
COc1ccc(C)c2sc(N(CCN3CCOCC3)C(=O)c3cccc(S(C)(=O)=O)c3)nc12	.	i
CS(=O)(=O)c1ccc(CC(=O)N2CCN(c3nc4c(Cl)cccc4s3)CC2)cc1	.	i
Cc1cc(C)c(NC2=C/C(=N/S(=O)(=O)c3cccs3)c3ccccc3C2=O)c(C)c1	.	+
COc1ccc(C2(CNC(=O)C(=O)Nc3cccc(C(F)(F)F)c3)CCCC2)cc1	i	.
CC1CCCCC1NC(=O)c1cc2c(ccc3ccccc32)oc1=O (centres undefined)	i	i
COc1nn(C)cc1C(=O)NCC(=O)NCC(F)(F)F	i	i
Cc1cc(C)c2c(n1)sc1c(N3CCN(CCO)CC3)ncnc12	i	+
CCc1cc(CC)n(-c2nc3c(c(=O)n(CC(C)C)c(=O)n3C)n2CCOC)n1	.	i
COCCN1CCC(CNC(=O)C(=O)NCc2cccs2)CC1	i	+
Cn1c(=O)c2c(nc3n(CCN4CCOCC4)c(-c4ccccc4)cn23)n(C)c1=O	.	+
COc1ccc(-n2nnnc2SC(C)C(=O)Nc2ccccc2OC)cc1 (centres undefined)	.	+
Cc1ccccc1Nc1nnc(CC(=O)N2CCCCC2)s1	i	.
CC(C)CCn1c(C2CC(=O)N(Cc3ccc(F)cc3)C2)nc2ccccc21 (centres undefined)	.	i
COc1ccc(OC)c(-c2ccc(=O)n(CC(=O)Nc3ccc(C(C)C)cc3)n2)c1	i	i
SMILES	GIRK2 activator	GluA2 TARP mod
O=C(Cn1cnc(-c2cccs2)cc1=O)NCc1ccccc1OC(F)(F)F	i	i
COc1ccc(CCC(=O)Nc2cc(-n3c(C)nc4ccccc4c3=O)ccc2F)cc1	i	i
Cc1ccc(-c2csc(NC(=O)C3CCN(S(=O)(=O)c4ccc(Cl)cc4)CC3)n2)cc1	.	i
O=C(Nc1ccc(-c2ccc(N3CCOCC3)nn2)cc1)Nc1cccc(Cl)c1	i	+
CN(C1CCCC1)S(=O)(=O)c1ccc(C(=O)Nc2nc3ccccc3s2)cc1	.	i
CCn1c(SCC(=O)N2CCN(C(c3ccccc3)c3ccccc3)CC2)nc2ccccc2c1=O	.	+
Cc1ccc(-c2csc(NC(=O)c3ccc(S(=O)(=O)C(C)C)cc3)n2)cc1	.	i
COC(=O)c1ccc(S(=O)(=O)N2CCN(C(=O)c3cnn4ccccc34)CC2)cc1	i	i
CCN(CC)C(=O)c1cc2c(=O)n3ccccc3nc2n1Cc1ccccc1	.	i
O=C(NCC(O)c1cccc2ccccc12)c1nc2ccccc2s1 (centres undefined)	i	i
COc1cccc(CNC(=O)C(=O)Nc2ccc3c(c2)N(C(=O)C(C)C)CCC3)c1	i	+
CCOc1ccc(S(=O)(=O)NCC2CCN(C3CCCC3)CC2)cc1C	i	+
Cc1ccc(C)c(N2C(=O)N(Cc3ccc(Br)cc3F)C3CS(=O)(=O)CC32)c1 (centres undefined)	.	i
COc1cc(NC(=O)COc2cccc(C)c2)ccc1N1CCCCC1=O	i	i
C=CCOc1cccc(C2/C(=C(\O)c3ccc(F)cc3)C(=O)C(=O)N2CCCN(C)C)c1 (centres undefined)	.	i
CN(C)C(CNC(=O)C1(c2ccccc2)CCOCC1)c1ccsc1 (centres undefined)	i	i
COC(=O)c1ccccc1C(=O)N1CCN(c2ncnc3c2nnn3-c2ccccc2)CC1	.	i
CN1C(=O)c2ccc(NC(=O)c3ccno3)cc2C1=O	.	+
Cc1ccc(C2=CC(c3ccc(Cl)cc3)n3nc(N4C(=O)CCC4=O)nc3N2)cc1 (centres undefined)	.	+
CCCNC(=O)CCCCn1c(=O)c2ccccc2n(CC(=O)Nc2ccccc2Cl)c1=O	i	+
CCS(=O)(=O)N1CCCc2cc(NC(=O)Nc3cc(Cl)ccc3OC)ccc21	i	+
CC(=O)N1N=C(c2cccs2)CC1c1ccc2c(c1)OCO2 (centres undefined)	.	i
O=C(CCc1ccccc1)NCCn1ncc2c(N3CCCC3)ncnc21	i	i
COCCCNC(=O)C(=O)Nc1c2c(nn1-c1ccc(Cl)cc1)CS(=O)(=O)C2	.	i
COCc1ccc(C(=O)Nc2nnc(C)s2)o1	i	i
SMILES	GIRK2 activator	GluA2 TARP mod
Cc1ccccc1-c1ccc(N2CCC(C(=O)Nc3ccc4c(c3)OCO4)CC2)nn1	i	i
COc1ccc(OC)c2sc(N(Cc3ccccn3)C(=O)c3ccno3)nc12	i	i
Cc1cnc2c(c1SCC(=O)N(C(C)C)C(C)C)c(=O)n(C)c(=O)n2C	i	i
CN(C)c1ccc(-c2noc(-c3cc4ccc(O)cc4oc3=O)n2)cc1	i	+
COc1ccc(C(=O)NNC(=O)c2ccc(=O)n(Cc3ccccc3)c2)c(OC)c1	i	+
COc1ccc(S(=O)(=O)N2CCCC(C(=O)N3CCNC(=O)C3C)C2)cc1 (centres undefined)	.	i
Cc1cccc(-n2nnnc2SC(C)C(=O)Nc2cc(C)on2)c1 (centres undefined)	.	i
O=C(Nc1ccccc1)C(=O)Nc1ccc([N+](=O)[O-])cc1	.	i
N#C/C(=C\c1ccc(O)cc1)c1nc2ccccc2s1	.	i
CCOc1ccc(NC(=O)CSC2CC(=O)N(c3ccc(C(=O)OC)cc3)C2=O)cc1 (centres undefined)	i	.
CCS(=O)(=O)c1cccc(C(=O)N(CCN2CCOCC2)c2nc3ccccc3s2)c1	i	i
CC(=O)Nc1ccc(S(=O)(=O)NCC2CCN(C)CC2)c(C)c1	i	i
COc1ccc(S(=O)(=O)Nc2ccc3c(c2)N(C(=O)C(C)(C)C)CC3)cc1	i	+
O=C(Nc1ccc(O)c(-c2nc3ccccc3s2)c1)c1ccno1	i	i
O=C(Cc1cc(-c2ccc3c(c2)OCCO3)on1)NCc1cccs1	i	+
COc1ccc(C(CNC(=O)C(=O)Nc2cccc(Cl)c2C)N2CCOCC2)cc1 (centres undefined)	i	.
